Experimental data taken from PubChem BioAssay (NCI).
Several values for one entry are separate records, joined by “and”; a condition that tells them apart may be missing. Identical values can stand only once. About 83,000 compounds went through this panel and 20% of them were active in at least one assay; those are over-represented in the sample as a whole.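 Note: values are percent growth. 100 is the growth of untreated cells, values between 100 and 0 indicate rising inhibition; between -100 and 0 indicates cell death.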 Activity calls are given as the source filed them. Rule for the calls: active = growth percent below 10; inactive = the rest.

System: MDA-MB-468 breast
Assay: NCI-60 one-dose screen, 48 h (100 = growth as untreated, 0 = no growth, -100 = all killed)
Conditions: 10 µM unless noted

Q: Which growth does the source give for `COc1ccc(/C=C/C(=O)c2cccc(NS(C)(=O)=O)c2)cc1` here?
A: The growth was 47% (inactive).

Q: For `O=c1c(CNc2ccc(S(=O)(=O)Nc3ncccn3)cc2)coc2ccccc12`, which growth is on record?
A: Its growth is 108% (inactive).

Q: How did the growth turn out when `OCCNc1nccc(N2CCN(c3ccnc4cc(Cl)ccc34)CC2)n1` was run?
A: Its growth is 54.8% (inactive).

Q: With `COc1cc(-c2nn(-c3cccc(NC(=O)CN4CCOCC4)c3)cc2-c2cccnc2)ccc1Cl` as the compound, how does the growth read?
A: Its growth is 74.9% (inactive).

Q: How did the growth turn out when `OC(c1cc2cc(Cl)c(Cl)cc2c2cc(C(F)(F)F)ccc12)C1CCCCN1` (stereo not given) was run?
A: The growth was -92.2% (active).

Q: How did the growth turn out when `CCn1cc(C(=O)O)c(=O)c2cc(F)c(N3CCN(S(=O)(=O)c4ccc(Cl)cc4Cl)CC3)cc21` was run?
A: The growth was -1.55% (active).

Q: `COc1cccc(-c2nc3sccn3c2-c2ccnc(NCCCNS(=O)(=O)c3cccc(Cl)c3)c2)c1` was tested. Which growth did it give?
A: Its growth is 24.6% (inactive).

Q: How did the growth turn out when `O=c1nc(Nc2nc3ccccc3s2)[nH]c(=O)c2ccccc12` was run?
A: The growth was 99.4% (inactive).

Q: Which growth does the source give for `CCC1C[N+]2=C(c3cc(OC)c(OC)cc3CC2)c2c1cc1n2CCc2cc(OC)c(OC)cc2-1` (stereo not given) here?
A: Its growth is 1.92% (active).

Q: Which growth does the source give for `COc1ccc2[nH]c(-c3ccccc3)cc2c1` here?
A: The growth was 96.9% (inactive).

Q: `O=C(c1ccc(Cl)cc1)c1ccc(Cl)cc1` was tested. Which growth did it give?
A: Its growth is 97.2% (inactive).

Q: For `O=C(Cn1cc(CN2C(=O)c3ccc([N+](=O)[O-])cc3C2=O)nn1)Nc1ccccc1Br`, which growth is on record?
A: The growth was 111% (inactive).

Q: Which growth does the source give for `FCc1ncc(-c2ccc(C(F)(F)F)cc2)c(NC2CCCCCC2)n1` here?
A: The growth was 24.8% [100 µM] (inactive).

Q: Which growth does the source give for `C=C(C)[C@@H]1CC[C@]2(C(N)=O)CC[C@]3(C)[C@H](CC[C@@H]4[C@@]5(C)C/C(=C/c6cccnc6)[C@H](O)C(C)(C)[C@@H]5CC[C@]43C)[C@@H]12` here?
A: The growth was 23.6% [100 µM] (inactive).

Q: Which growth does the source give for `Brc1cccc(-c2cc(-c3ccc4nccnc4c3)[nH]n2)c1` here?
A: Its growth is 22.9% [25 µM] (inactive).

Q: How did the growth turn out when `COc1ccc(-c2cnc(N)nc2-c2ccc(OC)cc2O)cc1` was run?
A: The growth was 92.5% (inactive).

Q: How did the growth turn out when `COc1cccc2c1-c1ccccc1C2=O` was run?
A: Its growth is 39.3% (inactive).

Q: `CCOc1cccc(/C=N/NC(=O)c2ccccc2Nc2ccnc(C(F)(F)F)c2)c1O` was tested. Which growth did it give?
A: The growth was -23.6% (active).

Q: For `COc1ccc(/C=C/C=C\C(=O)c2ccc(-n3ccnc3)cc2)cc1`, which growth is on record?
A: Its growth is 92.4% (inactive).

Q: How did the growth turn out when `O=C(N/N=C/c1ccccc1O)C(O)(c1ccccc1)c1ccccc1` was run?
A: Its growth is 38.2% (inactive).

Q: For `Oc1c(Cl)cc(Cl)cc1Sc1cc(Cl)cc(Cl)c1O`, which growth is on record?
A: Its growth is 84% (inactive) and -2.78% (active) and 67.9% (inactive).

Q: Which growth does the source give for `O=S(=O)(NCCNc1nccc(-c2c(-c3cccc(F)c3)nc3sccn23)n1)c1ccc(Br)cc1` here?
A: The growth was 78.3% (inactive).

Q: With `O=C(O)c1ccccc1N=Cc1ccccc1` as the compound, how does the growth read?
A: The growth was 112% (inactive).

Q: Which growth does the source give for `Cc1sc2c(c1C)c(=O)nc1c(-c3nc(-c4ccc(F)cc4)no3)n[nH]n12` here?
A: The growth was 110% (inactive).

Q: With `CSCc1ncc(-c2ccc(C(F)(F)F)cc2)c(NC2CCCCCC2)n1` as the compound, how does the growth read?
A: The growth was 85.7% [25 µM] (inactive).

Q: How did the growth turn out when `Cc1ccc(C2=NN(c3ccc(S(N)(=O)=O)cc3)C(c3cn(-c4ccccc4)nc3-c3ccccc3)C2)cc1` (stereo not given) was run?
A: Its growth is 112% (inactive).

Q: With `Fc1ccc(/C=C/[C@@H]2C[C@@H](F)CCO2)cc1` as the compound, how does the growth read?
A: The growth was 84% (inactive).

Q: With `Fc1ccc(Cn2cc(CSc3nc4ccccc4o3)nn2)cc1` as the compound, how does the growth read?
A: The growth was 109% (inactive).

Q: How did the growth turn out when `Cc1cccc(C)c1NC(=S)/N=C\c1c(O)[nH]c(=O)[nH]c1=O` was run?
A: Its growth is 114% (inactive).

Q: Which growth does the source give for `CCCCCCCCn1ccc2cc(NC(=O)CN3CCN(c4nc(C)cc(Cl)n4)CC3)ccc21` here?
A: Its growth is 92.8% (inactive).

Q: With `CCOC(=O)c1cc2c(n1Cc1cc(OC)c(OC)c(OC)c1)-c1oncc1CCC2` as the compound, how does the growth read?
A: Its growth is 15.7% (inactive).

Q: For `C=C1CC[C@@H]2[C@](C)(COC(C)=O)[C@H](OC(C)=O)CC[C@@]2(C)[C@@H]1C/C=C1/C(=O)OC[C@H]1OC(C)=O`, which growth is on record?
A: Its growth is 7.98% (active).

Q: `NC(=O)c1c(NC(=O)c2ccc3c(c2)OCO3)sc2c1CCC(=O)C2` was tested. Which growth did it give?
A: The growth was -35.3% (active).

Q: Which growth does the source give for `COc1ccc(S(=O)(=O)NCCNc2nccc(-c3c(-c4cccc(N)c4)nc4sccn34)n2)cc1` here?
A: The growth was 88.5% (inactive).

Q: With `Cc1nn(-c2ccccc2)c2nc(Cl)c(/C=C/C(=O)c3ccccc3)c(-c3ccccc3)c12` as the compound, how does the growth read?
A: Its growth is 105% (inactive).

Q: With `COc1ccc2[nH]c(O)c(/C=c3/cc4c(c(-c5cc(OC)c(OC)c(OC)c5)n3)=Nc3ccccc3-4)c2c1` as the compound, how does the growth read?
A: The growth was 49.7% (inactive).

Q: Which growth does the source give for `O=C(N/N=C/c1ccc(Cl)cc1)c1[nH]c2ccc(Cl)cc2c1-c1ccccc1` here?
A: Its growth is 33.7% (inactive).

Q: Which growth does the source give for `Cn1cc(-c2csc(-c3cn(CCCN4CCCCC4)c4ccccc34)n2)c2cccnc21` here?
A: Its growth is 99.8% (inactive).

Q: Which growth does the source give for `O=C(/C(=C(\C(=O)c1ccccc1)c1ccccc1)c1ccccc1)c1ccccc1` here?
A: The growth was 47.9% (inactive).

Q: `CCCCCCCCCCCCCCCCC(C(=O)O)C(O)(CC(=O)O)C(=O)O` (stereo not given) was tested. Which growth did it give?
A: Its growth is 102% (inactive).
